# Experimental data reported in ChEMBL document CHEMBL1961873, “Compounds: GSK PKIS; Assays: Nanosyn kinase panel” (2012).
# Columns and labels:
# [1] = target: Sphingosine kinase 1 (Homo sapiens) (UniProt Q9NYA1); settings: at 1 µM;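 also: mean SPHK1 inhibition value reported from the GSK PKIS kinase panel screen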
# [2] = target: T1, Sphingosine kinase 2 (Homo sapiens) (UniProt Q9NRA0); settings: at 0.1 µM
# T1 sequence (whole entry): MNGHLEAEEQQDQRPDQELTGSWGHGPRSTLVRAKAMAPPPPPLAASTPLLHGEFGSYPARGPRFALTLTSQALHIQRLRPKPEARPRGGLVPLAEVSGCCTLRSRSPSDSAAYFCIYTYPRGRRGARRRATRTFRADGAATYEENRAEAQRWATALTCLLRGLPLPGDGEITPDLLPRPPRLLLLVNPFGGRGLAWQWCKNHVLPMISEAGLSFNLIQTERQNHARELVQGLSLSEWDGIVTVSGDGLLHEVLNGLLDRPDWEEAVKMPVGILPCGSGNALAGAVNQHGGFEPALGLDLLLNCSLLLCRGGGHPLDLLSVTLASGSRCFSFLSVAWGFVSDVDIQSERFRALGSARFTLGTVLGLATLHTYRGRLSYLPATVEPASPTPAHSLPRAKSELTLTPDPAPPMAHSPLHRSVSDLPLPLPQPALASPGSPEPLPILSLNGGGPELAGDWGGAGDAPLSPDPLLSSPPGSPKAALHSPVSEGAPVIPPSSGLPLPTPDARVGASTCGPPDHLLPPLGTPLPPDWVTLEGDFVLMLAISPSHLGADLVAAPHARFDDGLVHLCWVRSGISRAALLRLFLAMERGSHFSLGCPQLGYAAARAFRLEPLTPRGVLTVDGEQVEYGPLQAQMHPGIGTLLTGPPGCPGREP
# [3] = target: T1, Sphingosine kinase 2 (Homo sapiens); settings: at 1 µM
# [4] = target: Casein kinase II subunit alpha (Homo sapiens) (UniProt P68400); settings: at 0.1 µM
# Casein kinase II subunit alpha (Homo sapiens), sequence (P68400 whole entry, looked up): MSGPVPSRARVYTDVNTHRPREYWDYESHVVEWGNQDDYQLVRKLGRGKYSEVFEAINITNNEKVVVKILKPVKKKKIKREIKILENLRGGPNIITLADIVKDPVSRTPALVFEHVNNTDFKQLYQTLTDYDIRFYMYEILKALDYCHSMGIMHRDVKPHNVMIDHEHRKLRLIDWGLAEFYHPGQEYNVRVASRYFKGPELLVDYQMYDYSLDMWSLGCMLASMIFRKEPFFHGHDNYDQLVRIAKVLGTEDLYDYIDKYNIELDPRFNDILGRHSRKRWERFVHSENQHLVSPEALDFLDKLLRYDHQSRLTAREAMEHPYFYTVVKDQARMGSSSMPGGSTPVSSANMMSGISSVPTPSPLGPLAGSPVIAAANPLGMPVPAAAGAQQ
# [5] = target: Casein kinase II subunit alpha (Homo sapiens) (UniProt P68400); settings: at 1 µM
# [6] = target: T2, Inhibitor of nuclear factor kappa-B kinase subunit alpha (Homo sapiens) (UniProt O15111); settings: at 0.1 µM
# T2 sequence (whole entry): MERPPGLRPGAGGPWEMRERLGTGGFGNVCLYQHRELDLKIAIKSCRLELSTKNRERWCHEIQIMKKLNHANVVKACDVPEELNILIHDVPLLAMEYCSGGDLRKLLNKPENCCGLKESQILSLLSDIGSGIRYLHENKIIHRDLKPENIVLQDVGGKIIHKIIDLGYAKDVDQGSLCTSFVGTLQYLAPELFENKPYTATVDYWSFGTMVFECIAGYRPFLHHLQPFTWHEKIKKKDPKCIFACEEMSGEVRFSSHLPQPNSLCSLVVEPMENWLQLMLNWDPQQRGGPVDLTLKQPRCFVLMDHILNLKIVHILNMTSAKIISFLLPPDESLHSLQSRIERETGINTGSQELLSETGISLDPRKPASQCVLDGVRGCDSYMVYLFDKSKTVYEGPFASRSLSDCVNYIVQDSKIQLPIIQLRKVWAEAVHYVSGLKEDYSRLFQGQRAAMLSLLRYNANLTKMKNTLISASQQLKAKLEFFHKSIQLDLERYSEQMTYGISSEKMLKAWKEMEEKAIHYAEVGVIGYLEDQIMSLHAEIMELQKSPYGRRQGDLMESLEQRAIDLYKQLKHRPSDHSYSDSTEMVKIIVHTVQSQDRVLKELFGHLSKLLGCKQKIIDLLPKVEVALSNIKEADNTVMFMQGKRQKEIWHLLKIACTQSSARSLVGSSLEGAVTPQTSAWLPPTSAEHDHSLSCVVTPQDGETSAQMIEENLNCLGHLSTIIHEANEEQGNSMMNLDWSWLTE
# [7] = target: T3, Inhibitor of nuclear factor kappa-B kinase subunit beta (Homo sapiens) (UniProt O14920); settings: at 0.1 µM
# T3 sequence (whole entry): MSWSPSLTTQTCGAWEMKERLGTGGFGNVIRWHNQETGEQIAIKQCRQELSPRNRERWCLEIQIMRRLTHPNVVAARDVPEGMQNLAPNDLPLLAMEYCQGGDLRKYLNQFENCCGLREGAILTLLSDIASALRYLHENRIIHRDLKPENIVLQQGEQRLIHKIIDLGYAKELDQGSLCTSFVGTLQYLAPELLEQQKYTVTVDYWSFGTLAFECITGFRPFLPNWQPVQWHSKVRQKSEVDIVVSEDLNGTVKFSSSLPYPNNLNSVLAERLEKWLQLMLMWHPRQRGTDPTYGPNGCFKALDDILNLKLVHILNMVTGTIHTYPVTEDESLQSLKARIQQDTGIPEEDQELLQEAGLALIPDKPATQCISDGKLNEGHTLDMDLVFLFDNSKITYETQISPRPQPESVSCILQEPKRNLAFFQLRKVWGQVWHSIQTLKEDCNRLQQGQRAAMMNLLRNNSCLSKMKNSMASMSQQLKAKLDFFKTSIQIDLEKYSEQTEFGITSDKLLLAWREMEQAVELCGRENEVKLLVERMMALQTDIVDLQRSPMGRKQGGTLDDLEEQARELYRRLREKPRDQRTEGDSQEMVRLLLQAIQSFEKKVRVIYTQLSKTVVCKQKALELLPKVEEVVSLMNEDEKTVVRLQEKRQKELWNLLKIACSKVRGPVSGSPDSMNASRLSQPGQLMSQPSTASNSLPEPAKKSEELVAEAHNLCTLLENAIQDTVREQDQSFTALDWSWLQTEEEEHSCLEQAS
# [8] = target: T3, Inhibitor of nuclear factor kappa-B kinase subunit beta (Homo sapiens); settings: at 1 µM
# [9] = target: T4, Inhibitor of nuclear factor kappa-B kinase subunit epsilon (Homo sapiens) (UniProt Q14164); settings: at 0.1 µM
# T4 sequence (whole entry): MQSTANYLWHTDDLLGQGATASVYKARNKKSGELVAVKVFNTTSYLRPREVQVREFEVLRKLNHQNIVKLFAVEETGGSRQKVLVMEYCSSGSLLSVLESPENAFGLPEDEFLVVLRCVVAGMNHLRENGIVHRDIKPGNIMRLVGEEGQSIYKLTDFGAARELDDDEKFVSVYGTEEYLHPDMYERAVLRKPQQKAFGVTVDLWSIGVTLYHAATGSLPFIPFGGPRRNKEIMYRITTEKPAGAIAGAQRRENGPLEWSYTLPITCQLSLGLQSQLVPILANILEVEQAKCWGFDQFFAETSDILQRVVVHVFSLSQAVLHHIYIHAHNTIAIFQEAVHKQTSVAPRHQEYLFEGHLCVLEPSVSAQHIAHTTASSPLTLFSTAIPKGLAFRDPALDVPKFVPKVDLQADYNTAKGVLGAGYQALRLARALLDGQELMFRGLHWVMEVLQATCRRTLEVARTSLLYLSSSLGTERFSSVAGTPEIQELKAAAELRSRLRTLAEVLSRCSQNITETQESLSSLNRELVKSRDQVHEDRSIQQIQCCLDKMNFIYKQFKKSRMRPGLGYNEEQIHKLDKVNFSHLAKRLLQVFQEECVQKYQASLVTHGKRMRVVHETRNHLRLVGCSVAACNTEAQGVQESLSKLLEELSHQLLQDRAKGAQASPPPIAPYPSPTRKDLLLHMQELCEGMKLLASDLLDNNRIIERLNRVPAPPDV
# [10] = target: T4, Inhibitor of nuclear factor kappa-B kinase subunit epsilon (Homo sapiens); settings: at 1 µM
# [11] = target: T5, Serine/threonine-protein kinase Nek1 (Homo sapiens) (UniProt Q96PY6); settings: at 0.1 µM
# T5 sequence (whole entry): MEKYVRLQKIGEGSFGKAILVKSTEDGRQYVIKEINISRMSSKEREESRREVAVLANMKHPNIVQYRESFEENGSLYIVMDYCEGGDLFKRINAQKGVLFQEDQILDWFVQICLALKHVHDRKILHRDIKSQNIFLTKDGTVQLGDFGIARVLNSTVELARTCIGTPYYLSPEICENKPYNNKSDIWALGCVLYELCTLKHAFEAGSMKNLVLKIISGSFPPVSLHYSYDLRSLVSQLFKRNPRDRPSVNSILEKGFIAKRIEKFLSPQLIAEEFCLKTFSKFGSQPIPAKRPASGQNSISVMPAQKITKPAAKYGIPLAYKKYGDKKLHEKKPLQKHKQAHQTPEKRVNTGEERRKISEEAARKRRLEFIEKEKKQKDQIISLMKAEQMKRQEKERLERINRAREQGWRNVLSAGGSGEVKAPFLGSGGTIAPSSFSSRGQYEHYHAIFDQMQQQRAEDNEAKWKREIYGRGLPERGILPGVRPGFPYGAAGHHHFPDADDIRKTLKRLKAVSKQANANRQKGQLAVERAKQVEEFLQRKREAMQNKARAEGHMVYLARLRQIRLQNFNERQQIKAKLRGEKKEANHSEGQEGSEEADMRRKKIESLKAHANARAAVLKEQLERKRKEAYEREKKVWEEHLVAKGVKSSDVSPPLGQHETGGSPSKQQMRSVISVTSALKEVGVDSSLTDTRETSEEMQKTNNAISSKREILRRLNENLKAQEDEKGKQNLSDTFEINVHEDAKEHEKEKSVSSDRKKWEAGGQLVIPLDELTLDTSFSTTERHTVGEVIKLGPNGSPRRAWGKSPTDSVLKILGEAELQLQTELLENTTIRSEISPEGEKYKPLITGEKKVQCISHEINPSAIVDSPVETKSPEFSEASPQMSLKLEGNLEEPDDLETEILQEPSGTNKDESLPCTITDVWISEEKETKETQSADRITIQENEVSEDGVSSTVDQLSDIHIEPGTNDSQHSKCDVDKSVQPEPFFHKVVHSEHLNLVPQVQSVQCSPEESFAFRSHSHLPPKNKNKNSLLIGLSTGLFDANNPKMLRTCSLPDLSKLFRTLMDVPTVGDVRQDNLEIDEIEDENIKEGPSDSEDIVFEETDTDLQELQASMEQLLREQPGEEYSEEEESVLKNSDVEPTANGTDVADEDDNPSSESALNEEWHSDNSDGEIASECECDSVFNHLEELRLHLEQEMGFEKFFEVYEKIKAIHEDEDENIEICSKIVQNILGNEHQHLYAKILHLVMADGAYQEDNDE
# [12] = target: T5, Serine/threonine-protein kinase Nek1 (Homo sapiens); settings: at 1 µM
# [13] = target: T6, Serine/threonine-protein kinase Nek2 (Homo sapiens) (UniProt P51955); settings: at 0.1 µM
# T6 sequence (whole entry): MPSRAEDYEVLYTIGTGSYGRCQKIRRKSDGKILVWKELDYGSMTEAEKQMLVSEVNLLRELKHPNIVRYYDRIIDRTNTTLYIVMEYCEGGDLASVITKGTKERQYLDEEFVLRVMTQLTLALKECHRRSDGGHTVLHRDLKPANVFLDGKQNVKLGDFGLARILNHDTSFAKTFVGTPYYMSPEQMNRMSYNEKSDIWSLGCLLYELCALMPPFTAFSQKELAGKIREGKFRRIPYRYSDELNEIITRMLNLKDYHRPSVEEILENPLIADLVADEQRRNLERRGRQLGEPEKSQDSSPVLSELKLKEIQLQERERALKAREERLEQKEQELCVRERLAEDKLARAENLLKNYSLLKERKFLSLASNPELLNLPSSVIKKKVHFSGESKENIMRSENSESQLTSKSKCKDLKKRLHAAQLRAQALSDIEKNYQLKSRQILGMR
# [14] = target: T6, Serine/threonine-protein kinase Nek2 (Homo sapiens); settings: at 1 µM
# [15] = target: Serine/threonine-protein kinase Nek6 (Homo sapiens) (UniProt Q9HC98); settings: at 0.1 µM
# Serine/threonine-protein kinase Nek6 (Homo sapiens), sequence (Q9HC98 whole entry): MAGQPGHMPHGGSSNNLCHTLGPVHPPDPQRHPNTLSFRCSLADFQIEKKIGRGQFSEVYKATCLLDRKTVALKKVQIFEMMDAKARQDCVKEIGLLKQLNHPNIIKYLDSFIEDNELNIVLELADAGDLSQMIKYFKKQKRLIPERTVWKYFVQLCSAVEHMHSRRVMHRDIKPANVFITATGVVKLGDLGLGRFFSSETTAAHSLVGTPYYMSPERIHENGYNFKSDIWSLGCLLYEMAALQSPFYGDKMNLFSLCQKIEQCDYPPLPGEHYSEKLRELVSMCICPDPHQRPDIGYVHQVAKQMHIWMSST
# [16] = target: Serine/threonine-protein kinase Nek6 (Homo sapiens) (UniProt Q9HC98); settings: at 1 µM
# [17] = target: Serine/threonine-protein kinase Nek7 (Homo sapiens) (UniProt Q8TDX7); settings: at 0.1 µM
# Serine/threonine-protein kinase Nek7 (Homo sapiens), sequence (Q8TDX7 whole entry, looked up): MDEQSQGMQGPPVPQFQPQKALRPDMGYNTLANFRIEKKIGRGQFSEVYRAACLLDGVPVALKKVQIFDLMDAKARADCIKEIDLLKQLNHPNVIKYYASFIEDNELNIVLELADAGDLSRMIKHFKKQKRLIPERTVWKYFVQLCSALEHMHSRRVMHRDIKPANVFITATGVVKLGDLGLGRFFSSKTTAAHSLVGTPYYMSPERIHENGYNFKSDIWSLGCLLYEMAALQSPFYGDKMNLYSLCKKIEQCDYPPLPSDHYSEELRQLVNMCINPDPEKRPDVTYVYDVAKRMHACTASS
# [18] = target: Serine/threonine-protein kinase Nek7 (Homo sapiens) (UniProt Q8TDX7); settings: at 1 µM
# [19] = target: T7, Serine/threonine-protein kinase Nek9 (Homo sapiens) (UniProt Q8TD19); settings: at 0.1 µM;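 also: reported value is the mean percent inhibition of NEK9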
# T7 sequence (whole entry): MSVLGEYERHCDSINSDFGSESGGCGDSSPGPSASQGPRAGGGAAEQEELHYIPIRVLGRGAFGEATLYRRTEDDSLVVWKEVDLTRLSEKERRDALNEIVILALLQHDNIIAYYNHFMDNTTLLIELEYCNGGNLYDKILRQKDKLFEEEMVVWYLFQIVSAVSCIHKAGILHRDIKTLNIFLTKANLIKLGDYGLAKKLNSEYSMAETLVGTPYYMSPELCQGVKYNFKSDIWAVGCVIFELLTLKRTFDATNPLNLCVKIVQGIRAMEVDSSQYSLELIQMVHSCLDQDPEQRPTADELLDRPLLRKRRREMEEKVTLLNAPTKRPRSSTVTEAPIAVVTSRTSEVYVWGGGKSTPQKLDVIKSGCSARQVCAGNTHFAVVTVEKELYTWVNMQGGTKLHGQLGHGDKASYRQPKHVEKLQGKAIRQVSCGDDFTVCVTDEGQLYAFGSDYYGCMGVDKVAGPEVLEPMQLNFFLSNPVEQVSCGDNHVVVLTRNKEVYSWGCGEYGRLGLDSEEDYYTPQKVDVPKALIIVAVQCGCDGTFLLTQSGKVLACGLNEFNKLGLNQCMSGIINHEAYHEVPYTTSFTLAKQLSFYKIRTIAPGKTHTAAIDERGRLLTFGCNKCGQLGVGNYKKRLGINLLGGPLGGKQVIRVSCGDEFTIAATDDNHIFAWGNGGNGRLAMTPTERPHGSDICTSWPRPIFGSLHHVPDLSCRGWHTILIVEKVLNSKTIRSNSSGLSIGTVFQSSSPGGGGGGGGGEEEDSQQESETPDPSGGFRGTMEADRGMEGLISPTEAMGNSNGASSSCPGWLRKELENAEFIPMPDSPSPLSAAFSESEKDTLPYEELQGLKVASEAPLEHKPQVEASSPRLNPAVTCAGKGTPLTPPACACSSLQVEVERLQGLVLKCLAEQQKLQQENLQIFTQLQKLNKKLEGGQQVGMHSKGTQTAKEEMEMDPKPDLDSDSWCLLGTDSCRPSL
# [20] = target: T2, Inhibitor of nuclear factor kappa-B kinase subunit alpha (Homo sapiens); settings: at 1 µM
# Sphingosine kinase 1 (Homo sapiens), sequence (Q9NYA1 whole entry): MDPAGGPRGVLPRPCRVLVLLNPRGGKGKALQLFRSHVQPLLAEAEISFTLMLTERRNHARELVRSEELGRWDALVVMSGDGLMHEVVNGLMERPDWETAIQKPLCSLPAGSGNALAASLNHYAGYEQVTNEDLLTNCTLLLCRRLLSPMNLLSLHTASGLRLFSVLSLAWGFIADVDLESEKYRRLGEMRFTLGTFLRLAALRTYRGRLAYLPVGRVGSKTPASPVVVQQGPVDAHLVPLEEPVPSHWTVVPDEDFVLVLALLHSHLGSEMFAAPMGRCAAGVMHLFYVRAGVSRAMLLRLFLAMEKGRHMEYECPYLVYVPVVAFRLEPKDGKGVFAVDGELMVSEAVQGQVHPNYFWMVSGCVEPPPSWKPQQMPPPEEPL
SMILES,inhibition [1] [%],inhibition [2] [%],inhibition [3] [%],inhibition [4] [%],inhibition [5] [%],inhibition [6] [%],inhibition [7] [%],inhibition [8] [%],inhibition [9] [%],inhibition [10] [%],inhibition [11] [%],inhibition [12] [%],inhibition [13] [%],inhibition [14] [%],inhibition [15] [%],inhibition [16] [%],inhibition [17] [%],inhibition [18] [%],inhibition [19] [%],inhibition [20] [%]
CCn1c(-c2nonc2N)nc2ccncc21,-0.31,-1.06,0.26,-4.19,-5.18,-7.12,5.3,3.24,3.33,0.86,1.01,0.07,2.29,1.09,2.53,-2.93,3.2,2.01,0.35,
COc1ccc(-c2nn3ncccc3c2-c2ccnc(Nc3ccc(Cl)c(C(F)(F)F)c3)n2)cc1,-2.15,-0.61,0.61,2.8,8.2,5.34,5.25,8.22,4.71,5.7,1.43,2.51,2.35,1.82,3.06,2.55,3.34,3.28,6.79,3.48
